Measured values taken from publication PMC7826789 (International Journal of Molecular Sciences, 2021).

The molecules below were run on TEK.

Compound	Kinases covered
Cl.O=C(Nc1ccc(Oc2ccc3[nH]c(NC(=O)c4ccccc4)nc3c2)cc1)Nc1cc(C(F)(F)F)ccc1F [GW709042A]	TEK
Cl.O=C(Nc1ccc(Oc2ccc3[nH]c(NC(=O)c4ccco4)nc3c2)cc1)Nc1cc(C(F)(F)F)ccc1F [GW683134A]	TEK
COC(=O)Nc1nc2ccc(Oc3ccc(NC(=O)Nc4cc(C(F)(F)F)ccc4F)cc3)cc2s1.Cl [GW693917A]	TEK
Nc1ncnc2occ(-c3ccc(NC(=O)Nc4cc(C(F)(F)F)ccc4F)cc3)c12 [GW770249X]	TEK

What follows are molecules tested on TYK2.

Compound	Kinases covered
CN(C)C/C=C/C(=O)Nc1ccc(C(=O)Nc2cccc(Nc3ncc(Cl)c(-c4c[nH]c5ccccc45)n3)c2)cc1 [THZ1]	TYK2
COc1ccc(-c2cc3c(N)ncnc3o2)cc1 [GW642138X]	TYK2
Nc1ncnc2[nH]c(-c3ccccc3)nc12 [AH5015]	TYK2

What follows are molecules tested on YSK4.

Compound	Kinases covered
NC(=O)c1cccnc1COc1cc(-c2ccc(N3CCOCC3)nc2)cc2ncccc12 [BI01125081]	YSK4
CCCc1cc(N2CCCN(C)CC2)nc2sc3c(N)ncnc3c12 [BI00604564]	YSK4
COc1cc2c(cc1OC)C(=C(Nc1ccccc1)c1cccc(CN)c1)C(=O)N2 [BIBF0846CL]	YSK4
CC(C)N1CC(=O)N(C)c2cnc(Nc3cccc(S(=O)(=O)CCN4CCOCC4)c3)nc21 [BI00009348]	YSK4
Cc1cc(NC(=O)c2cccc(NC(=O)/C=C/CN(C)C)c2)ccc1Nc1nccc(-c2cccnc2)n1 [JNK-IN-7]	YSK4
